Among the test systems are DU-145 prostate; K-562 leukemia; MALME-3M melanoma; MDA-MB-231 breast; RXF 393 renal; SF-268 CNS; SF-295 CNS; SF-539 CNS; UACC-257 melanoma; M14 melanoma; HCT-15 colon; HT29 colon; SNB-75 CNS; SNB-19 CNS; U251 CNS; PC-3 prostate; SK-MEL-5 melanoma; UACC-62 melanoma; LOX IMVI melanoma; SK-MEL-28 melanoma.
Common to all, as to test: NCI-60 one-dose screen, 48 h (100 = growth as untreated, 0 = no growth, -100 = all killed)
What all share (details): 10 µM unless noted

The panel holds about 83,000 compounds, 20% with a hit somewhere; the sample as a whole holds those more often.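 A percent growth of 40 corresponds to 60% growth inhibition; 0 means no net growth; -100 means all cells died. Active threshold: below 10.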 A number with no mark means an inactive call. Activity calls are given as the source filed them.

As for `COc1ccc2nc3ccccc3c(NCc3ccc(Cl)cc3)c2c1`, the growth is 21.5% with DU-145 prostate; -30.2% (active) in the assay with K-562 leukemia; -81.6% (active) in the assay on MALME-3M melanoma; 24.3% with MDA-MB-231 breast; -24.2% (active) in the assay on RXF 393 renal; 53.5% with SF-268 CNS. The growth in the assay with SF-295 CNS was 25.8%; with SF-539 CNS, -5.77% (active); in the assay on UACC-257 melanoma, -52.2% (active); in the assay on M14 melanoma, -86.1% (active); in the assay on HCT-15 colon it was 5.04% (active); in the assay with HT29 colon, -2.29% (active). Further, the growth in the assay with SNB-75 CNS is 57.6%; in the assay on SNB-19 CNS, 26.4%; in the assay with U251 CNS it was 2.55% (active); with PC-3 prostate it was 19.5%; with SK-MEL-5 melanoma it was 11.7%; in the assay with UACC-62 melanoma, 64.7%. Further, the growth with LOX IMVI melanoma is -86.3% (active); in the assay on SK-MEL-28 melanoma it was 7.07% (active).

For the compound `COc1ccc(-c2nc3c(c(-c4ccc(Cl)cc4)nn3-c3ccccc3)c(-c3ccc(O)cc3)c2C#N)cc1`, the growth is 51.6% in the assay with DU-145 prostate; 10.8% in the assay on K-562 leukemia; 62.6% in the assay on MALME-3M melanoma; 65.6% in the assay with MDA-MB-231 breast; -12.7% (active) with RXF 393 renal; 46.1% in the assay with SF-268 CNS. Also, the growth with SF-295 CNS was -6.26% (active); with SF-539 CNS it was 27.6%; in the assay on UACC-257 melanoma it was 65.4%; with M14 melanoma, 45.9%; in the assay with HCT-15 colon, 29.7%; in the assay on HT29 colon, 23%. The growth was 35.1% in the assay with SNB-75 CNS; 62.1% with SNB-19 CNS; 33.7% in the assay with U251 CNS; 23.9% in the assay with PC-3 prostate; 42.9% in the assay with SK-MEL-5 melanoma; 56.9% with UACC-62 melanoma. Moreover, the growth was 12.4% in the assay with LOX IMVI melanoma and 59.2% with SK-MEL-28 melanoma.

Turning to `CNC(=O)c1c(NC(=O)c2ccc(C(C)C)cc2)sc2c1CCC(=O)C2`, the growth is 23.4% in the assay with DU-145 prostate; 1.86% (active) in the assay with K-562 leukemia; -45.3% (active) with MALME-3M melanoma; -55.9% (active) in the assay with MDA-MB-231 breast; -32.9% (active) with RXF 393 renal; 15.3% with SF-268 CNS. The growth was -29.4% (active) with SF-295 CNS; -63.7% (active) in the assay with SF-539 CNS; 1.16% (active) in the assay on UACC-257 melanoma; -39.4% (active) with M14 melanoma; -40.7% (active) in the assay with HCT-15 colon; 3.51% (active) with HT29 colon. Further, the growth in the assay on SNB-75 CNS is -11.9% (active); with SNB-19 CNS, 8.7% (active); in the assay with U251 CNS, -20.2% (active); in the assay with PC-3 prostate, -40% (active); in the assay on SK-MEL-5 melanoma, -71.4% (active); in the assay with UACC-62 melanoma, -54.7% (active). In addition, the growth in the assay on LOX IMVI melanoma is 1.13% (active); with SK-MEL-28 melanoma it was -32.1% (active).

On to `O=C(Nc1ccc(Br)cc1)c1ccc(Cl)c(Cl)c1`, for which the growth in the assay on DU-145 prostate is 34.7%; in the assay on K-562 leukemia, 12.9%; in the assay on MALME-3M melanoma, 48.5%; in the assay with MDA-MB-231 breast, 56%; in the assay on RXF 393 renal, 112%; in the assay with SF-268 CNS it was 73.6%. In addition, the growth with SF-295 CNS was 6.6% (active); with SF-539 CNS it was 67.5%; in the assay with UACC-257 melanoma, 102%; in the assay on M14 melanoma, 64.5%; in the assay on HCT-15 colon it was 32.3%; in the assay on HT29 colon, 40.1%. The growth with SNB-75 CNS was 38.6%; in the assay with SNB-19 CNS, 35%; with U251 CNS, 32.4%; in the assay with PC-3 prostate it was -22% (active); in the assay on SK-MEL-5 melanoma it was 49.4%; in the assay on UACC-62 melanoma, 43.6%. Moreover, the figures for the growth in the assay on LOX IMVI melanoma and in the assay on SK-MEL-28 melanoma were 33.3% and 73%, respectively.

`O=C(CCl)N1c2ccccc2Oc2ccc3ccccc3c21`: the growth is -7.27% (active) with DU-145 prostate; 2.96% (active) in the assay with K-562 leukemia; -49% (active) in the assay on MALME-3M melanoma; -26.8% (active) in the assay on MDA-MB-231 breast; -83.7% (active) with RXF 393 renal; -39.3% (active) in the assay with SF-268 CNS. The growth was -15.8% (active) in the assay on SF-295 CNS; -80.1% (active) with SF-539 CNS; 8.99% (active) in the assay with UACC-257 melanoma; -70% (active) in the assay with M14 melanoma; -81.1% (active) in the assay on HCT-15 colon; -49.8% (active) in the assay with HT29 colon. Besides, the growth in the assay on SNB-75 CNS is 22.1%; in the assay on SNB-19 CNS, 24.5%; in the assay on U251 CNS it was -64.3% (active); in the assay with PC-3 prostate, 6.63% (active); in the assay with SK-MEL-5 melanoma, 3.7% (active); in the assay with UACC-62 melanoma, -0.259% (active). Also, the growth with LOX IMVI melanoma is -81.1% (active); with SK-MEL-28 melanoma, 53.8%.

With `CC(C)(C)c1ccc(OC(=O)Nc2ccccc2)cc1`, the growth with DU-145 prostate was 107%; in the assay on K-562 leukemia it was 88%; in the assay with MALME-3M melanoma, 96.6%; in the assay with MDA-MB-231 breast it was 109%; with RXF 393 renal it was 118%; in the assay with SF-268 CNS, 96%. For the same compound, the growth with SF-295 CNS is 103%; in the assay with SF-539 CNS, 90.5%; in the assay on UACC-257 melanoma it was 99.5%; with M14 melanoma, 96.5%; in the assay on HCT-15 colon, 104%; in the assay with HT29 colon it was 101%. Further, the growth was 106% in the assay with SNB-75 CNS; 109% in the assay with SNB-19 CNS; 101% in the assay on U251 CNS; 96.3% with PC-3 prostate; 104% with SK-MEL-5 melanoma; 110% with UACC-62 melanoma. Moreover, the growth in the assay on LOX IMVI melanoma was 102%; in the assay on SK-MEL-28 melanoma it was 122%.

With `CN(C)c1nc(-c2cccs2)n2nc(-c3ccco3)cc2n1`, the growth with DU-145 prostate was 116%; with K-562 leukemia, 106%; in the assay on MALME-3M melanoma, 121%; with MDA-MB-231 breast, 82.6%; in the assay with RXF 393 renal it was 83.7%; in the assay on SF-268 CNS, 104%. Also, the growth in the assay with SF-295 CNS is 106%; with SF-539 CNS, 93.6%; in the assay with UACC-257 melanoma, 113%; in the assay with M14 melanoma, 98%; in the assay on HCT-15 colon, 79.4%; in the assay with HT29 colon it was 93.4%. The growth in the assay on SNB-75 CNS was 86.5%; with SNB-19 CNS, 102%; in the assay on U251 CNS, 93.6%; with PC-3 prostate, 91.2%; in the assay on SK-MEL-5 melanoma, 94.1%; in the assay with UACC-62 melanoma it was 89.7%. Further, the growth was 77.6% in the assay with LOX IMVI melanoma and 117% in the assay with SK-MEL-28 melanoma.

In the case of `COc1ccc(CNc2c3ccccc3nc3ccc(OC)cc23)cc1`, the growth is 20% in the assay with DU-145 prostate; 0.27% (active) in the assay with K-562 leukemia; 7.06% (active) in the assay with MALME-3M melanoma; 23.6% in the assay on MDA-MB-231 breast; -2.57% (active) in the assay on RXF 393 renal; 40.2% in the assay on SF-268 CNS. Further, the growth in the assay with SF-295 CNS was 19.4%; in the assay on SF-539 CNS, 8.46% (active); in the assay with UACC-257 melanoma, 6.58% (active); with M14 melanoma it was 19.5%; in the assay with HCT-15 colon it was 5.34% (active); in the assay on HT29 colon it was -2.9% (active). Besides, the growth was 27.4% with SNB-75 CNS; 22.7% in the assay with SNB-19 CNS; 16.1% in the assay on U251 CNS; 5.53% (active) in the assay on PC-3 prostate; 11.1% in the assay on SK-MEL-5 melanoma; 42.6% with UACC-62 melanoma. The growth with LOX IMVI melanoma was -75.1% (active); with SK-MEL-28 melanoma it was 41.3%.

These data come from PubChem BioAssay (NCI).
